The target in experiment [1] is Ubiquitin carboxyl-terminal hydrolase 1 (Homo sapiens) (UniProt O94782). The experiment can be described thus: Inhibitors of USP1/UAF1: Pilot qHTS (AID 504865). Note: nearly all actives have a fitted effect of over 35% in size. Note: potency is the fitted concentration of half-maximal effect. In short, it runs like this: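 1nM USP1/UAF1 + cpd, 15 min RT; start w/ Ub-Rho 150nM final; kinetic FL 480/540 nm, 6 reads q60 s. Buffer 50mM HEPES pH 7.8, 0.5mM EDTA, 1mM TCEP, 0.01% Tween-20, 0.1 mg/ml BSA.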
(In qHTS, concentration-response curves come from the screen itself.)

Experiment [2] is described as follows: qHTS profiling for inhibitors of Plasmodium falciparum proliferation (AID 504749).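 Note: 0% = DMSO vehicle and full inhibition = artemisinin control; nearly all actives have a fitted effect of over 60% in size.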 The following applies: P. falciparum in erythrocytes, SYBR Green DNA, 72 h, at 28.7 µM (top of the series). In short, it runs like this: (§1)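 In a 72 h erythrocytic culture (37 C, humidified, 5% CO2) at 2.5% hematocrit and 0.3% starting parasitemia, compounds were tested; SYBR Green I in detergent lysis buffer stained parasite DNA overnight.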

For the next experiment, the system named is AA1029. The experiment is described as above. The following applies: P. falciparum in erythrocytes, SYBR Green DNA, 72 h; series mostly up to 28.7 µM. The procedure, abridged: as §1
In another experiment the test system is ATS189. Described as above. The following applies: P. falciparum in erythrocytes, SYBR Green DNA, 72 h; series mostly up to 28.7 µM. The procedure, abridged: as §1
For a further experiment, the system named is CP185. Described as above. The following applies: P. falciparum in erythrocytes, SYBR Green DNA, 72 h; series mostly up to 28.7 µM. The procedure, abridged:
as §1

For another experiment, the system named is CP201. Described as above. The following applies: P. falciparum in erythrocytes, SYBR Green DNA, 72 h; series mostly up to 28.7 µM. In short, it runs like this:
as §1

In the next experiment the test system is CP238. The description is as above. The following applies: P. falciparum in erythrocytes, SYBR Green DNA, 72 h; series mostly up to 28.7 µM. The procedure, abridged:
as §1

The next experiment relates to CP252. The experiment is described as above. The following applies: P. falciparum in erythrocytes, SYBR Green DNA, 72 h; series mostly up to 28.7 µM. The procedure, abridged:
as §1

The next experiment relates to CP265. Described as above. The following applies: P. falciparum in erythrocytes, SYBR Green DNA, 72 h; series mostly up to 28.7 µM. The procedure, abridged: as §1
Another experiment relates to CP286. Described as above. The following applies: P. falciparum in erythrocytes, SYBR Green DNA, 72 h; series mostly up to 28.7 µM. In short, it runs like this: as §1
The test system of another experiment is CP305. Described as above. The following applies: P. falciparum in erythrocytes, SYBR Green DNA, 72 h; series mostly up to 28.7 µM. In short, it runs like this: as §1
For a further experiment, the system named is CP315. Described as above. The following applies: P. falciparum in erythrocytes, SYBR Green DNA, 72 h; series mostly up to 28.7 µM. In short, it runs like this: as §1
A further experiment deals with CP325. Described as above. The following applies: P. falciparum in erythrocytes, SYBR Green DNA, 72 h; series mostly up to 28.7 µM. In short, it runs like this: as §1
For another experiment, the system named is FAB9. The description is as above. The following applies: P. falciparum in erythrocytes, SYBR Green DNA, 72 h; series mostly up to 28.7 µM. In short, it runs like this: as §1
The subject of the next experiment is JCK. Described as above. The following applies: P. falciparum in erythrocytes, SYBR Green DNA, 72 h; series mostly up to 28.7 µM. The procedure, abridged:
as §1

In experiment [3] the target is Cytochrome P450 3A4 (Homo sapiens) (UniProt P08684). The experiment can be described thus: qHTS Assay for Inhibitors and Substrates of Cytochrome P450 3A4 (AID 884). Note: nearly all actives have a fitted effect of over 50% in size. Note: potency is the fitted concentration of half-maximal effect. The procedure, abridged: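 Luminescent readout of luciferin produced by CYP3A4 (20 nM) dealkylation of Luciferin-PPXE, 25 uM (its KM). NADPH-driven reaction ran 60 min at RT after 10 min compound preincubation; data scaled to 57 uM ketoconazole as 100% inhibition.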

Experiment [4] deals with DNA dC->dU-editing enzyme APOBEC-3G (Homo sapiens) (UniProt Q9HC16). The experiment can be described thus: qHTS for inhibitors of Vif-A3G interactions: Validation (AID 588379). Note: potency is the fitted concentration of half-maximal effect. In short, it runs like this:
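Yellow fluorescence (Ex 488, Em 500-530) of Vif-coexpressing HeLa A3G-eYFP cells, scanned by Acumen cytometer, reports blocked A3G degradation. Cells plated at 700/well overnight at 37 deg C before compound addition, then a further overnight compound incubation at 37 deg C.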

Experiment [5] has as its target Cytochrome P450 3A4 (Homo sapiens) (UniProt P08684). Put plainly: qHTS Assay for Activators of Cytochrome P450 3A4 (AID 885). Note: nearly all actives have a fitted effect of over 65% in size. The procedure, abridged:
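Human CYP3A4 dealkylates Luciferin-PPXE to luciferin, which luciferase detection converts to light. Substrate was at its KM (25uM), buffer 200mM KPO4, reaction 60 min at RT.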

The structures appear in SMILES notation. Unmarked numbers belong to inactive results. Results filed as inconclusive are left out. Active and inactive are the calls of the source. Calls come from the whole dose curve; as a rule, active = well fitted curve in the direction sought with a large enough effect; inconclusive = small, poorly fitted or top-dose-only effect, or another doubt; inactive = no such curve, though single readings can be large; an effect the other way counts as inactive or inconclusive. Numbered stars: 1 amine (or outer) side, 2 acyl side, 3 side chain; on linkers, the order of the positions; unused ones are H or OH. Bridge positions count the residues as written; N and C are the ends. Square brackets hold non-standard residues; d marks the D form. Peptide text beside a SMILES is read from it. * marks the point of attachment. ξ: configuration not given here. ΔAla(Z-3-ureido) = NC(=O)N/C=C(\N)C(=O)O; X2 = NC1=NC(O)CC(C(N[*:1])C(=O)[*:2])N1; ξβ3hOrn = NCCCC(N)CC(=O)*; Dap = NC[CH](N)C(=O)O

Consider 9 compounds from PubChem BioAssay (NCATS).

Sequence of Ubiquitin carboxyl-terminal hydrolase 1 (Homo sapiens) (O94782 whole entry, looked up): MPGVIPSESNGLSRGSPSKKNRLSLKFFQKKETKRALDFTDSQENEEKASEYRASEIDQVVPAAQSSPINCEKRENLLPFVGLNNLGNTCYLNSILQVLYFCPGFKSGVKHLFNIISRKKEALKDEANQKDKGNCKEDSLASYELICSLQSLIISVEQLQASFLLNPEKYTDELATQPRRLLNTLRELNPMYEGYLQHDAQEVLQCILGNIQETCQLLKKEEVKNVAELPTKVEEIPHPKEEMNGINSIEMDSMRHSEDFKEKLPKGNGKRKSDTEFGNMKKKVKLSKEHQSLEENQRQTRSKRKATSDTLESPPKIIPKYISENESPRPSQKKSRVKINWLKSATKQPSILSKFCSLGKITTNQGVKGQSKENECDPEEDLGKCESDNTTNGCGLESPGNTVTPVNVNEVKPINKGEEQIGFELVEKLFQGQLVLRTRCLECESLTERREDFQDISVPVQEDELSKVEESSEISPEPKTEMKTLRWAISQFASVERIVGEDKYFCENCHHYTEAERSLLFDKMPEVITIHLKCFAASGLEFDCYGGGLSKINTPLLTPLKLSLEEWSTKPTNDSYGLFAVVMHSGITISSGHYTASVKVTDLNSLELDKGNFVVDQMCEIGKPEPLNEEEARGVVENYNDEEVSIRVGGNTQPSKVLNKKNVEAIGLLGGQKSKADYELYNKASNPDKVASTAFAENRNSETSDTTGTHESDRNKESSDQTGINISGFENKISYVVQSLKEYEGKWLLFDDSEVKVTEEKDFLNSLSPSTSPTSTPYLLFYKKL
Sequence of DNA dC->dU-editing enzyme APOBEC-3G (Homo sapiens) (Q9HC16 whole entry, looked up): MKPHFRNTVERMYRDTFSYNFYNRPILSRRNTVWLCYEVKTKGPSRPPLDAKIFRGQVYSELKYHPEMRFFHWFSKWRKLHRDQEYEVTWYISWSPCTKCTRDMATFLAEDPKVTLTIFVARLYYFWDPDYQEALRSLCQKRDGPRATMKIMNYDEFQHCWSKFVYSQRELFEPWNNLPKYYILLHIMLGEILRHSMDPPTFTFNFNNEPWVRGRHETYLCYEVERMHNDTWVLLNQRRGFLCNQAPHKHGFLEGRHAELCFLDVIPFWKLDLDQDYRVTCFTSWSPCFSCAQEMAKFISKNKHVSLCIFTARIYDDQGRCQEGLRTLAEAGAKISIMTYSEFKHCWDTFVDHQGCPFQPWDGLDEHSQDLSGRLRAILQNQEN
Sequence of Cytochrome P450 3A4 (Homo sapiens) (P08684 whole entry, looked up): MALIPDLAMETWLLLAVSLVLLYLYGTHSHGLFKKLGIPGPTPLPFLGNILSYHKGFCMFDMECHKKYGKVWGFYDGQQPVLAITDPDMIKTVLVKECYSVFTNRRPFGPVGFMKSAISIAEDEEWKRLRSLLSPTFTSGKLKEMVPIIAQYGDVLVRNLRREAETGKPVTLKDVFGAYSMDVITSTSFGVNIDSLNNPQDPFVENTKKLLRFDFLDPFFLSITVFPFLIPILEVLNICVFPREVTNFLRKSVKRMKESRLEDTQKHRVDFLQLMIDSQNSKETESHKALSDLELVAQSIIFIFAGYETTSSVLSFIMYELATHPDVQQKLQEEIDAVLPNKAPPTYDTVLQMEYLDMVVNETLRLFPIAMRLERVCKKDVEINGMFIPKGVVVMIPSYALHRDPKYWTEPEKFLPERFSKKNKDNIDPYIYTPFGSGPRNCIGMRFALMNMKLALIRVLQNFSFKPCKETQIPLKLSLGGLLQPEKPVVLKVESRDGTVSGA

Regarding `CC(N)C(=O)NCC(=O)NC1CSSCC(C(=O)O)NC(=O)C(CO)NC(=O)C(C(C)O)NC(=O)C(Cc2ccccc2)NC(=O)C(C(C)O)NC(=O)C(CCCCN)NC(=O)C(Cc2c[nH]c3ccccc23)NC(=O)C(Cc2ccccc2)NC(=O)C(Cc2ccccc2)NC(=O)C(CC(N)=O)NC(=O)C(CCCCN)NC1=O` (centres undefined), the Potency result (in experiment [1]; in the experiment with AA1029; in the experiment on ATS189; with CP185; with CP201; with CP238) was “inactive” throughout. Also, the Potency result in the experiment on CP252, in the experiment on CP265, with CP286, in the experiment with CP305, in the experiment on CP315 and with CP325 was “inactive” in each case. Besides, the Potency result in the experiment with FAB9 and with JCK was “inactive” each time. Further, the activity, negative = inhibition was 12% in experiment [2] (parasite line A) and 4.8% in experiment [2] (parasite line B).
Take `COc1cccc2c1C(=O)CC(c1ccccc1)O2` (centres undefined): the Potency entry in [3], in [1] and in experiment [4] was “inactive” each time.
Take `COc1cc2c(C=O)c3c4c(cc(OC)c(OC)c4c2cc1OC)CCN3C`: the values for the Potency in experiment [3], in [1] and in experiment [4] were 2 µM (active), 22.4 µM (active) and 21.1 µM (active), respectively. In addition, the Potency result in experiment [5] is “inactive”.
Consider `COc1ccc2c(c1OC)C(Cc1ccccc1)N1CCc3cc4c(cc3C1=C2)OCO4` (centres undefined), for which the Potency is 0.199 µM (active) in [3] and 39.8 µM (active) in experiment [1]. Further, the Potency result in experiment [5] and in experiment [4] was “inactive” each time.
As to `C[C@H](C(=O)O)c1cccc(C(=O)c2ccccc2)c1`, the Potency result in experiment [1] and in experiment [4] was “inactive” each time.
For `O=C1/C(=C\c2cccs2)CCC/C1=C/c1cccs1`, the figures for the activity, negative = inhibition in experiment [2] (parasite line A) and in experiment [2] (parasite line B) were 0.948% and 10.7%, respectively. Further, the Potency entry in the experiment with AA1029, in the experiment with ATS189, in the experiment on CP185, with CP201, with CP238 and in the experiment with CP252 was “inactive” throughout. The Potency entry in the experiment with CP265, with CP286, in the experiment on CP305, in the experiment on CP315, in the experiment on CP325 and with FAB9 was “inactive” in each case. The Potency result in the experiment on JCK is “inactive”.
With `CC[C@H](/C=C/[C@@H](C)[C@H]1CC[C@H]2C3CC=C4C[C@@H](O)CC[C@]4(C)C3CC[C@]12C)C(C)C` (some centres undefined), the Potency result in experiment [3], in [1] and in [4] was “inactive” each time.
As for `O=C(O)c1ccccc1-c1c2cc(Br)c(=O)c(Br)c-2oc2c(Br)c(O)c(Br)cc12`, the Potency entry (in experiment [1]; in the experiment on AA1029; with ATS189; in the experiment with CP185; in the experiment on CP201; in the experiment with CP238) was “inactive” each time. The Potency result in the experiment on CP252, with CP265, in the experiment with CP286, with CP305, in the experiment on CP315 and with CP325 was “inactive” throughout. Further, the Potency entry in the experiment with FAB9 and in the experiment on JCK was “inactive” throughout. The activity, negative = inhibition in experiment [2] (parasite line A) is 7.94%; in experiment [2] (parasite line B) it was -13.6%.
For `NCCCC(N)CC(=O)NC1CNC(=O)C(C2CC(O)N=C(N)N2)NC(=O)/C(=C/NC(N)=O)NC(=O)C(CO)NC(=O)C(CO)NC1=O` (stereo not drawn) (ξβ3hOrn-[Dap]SS[ΔAla(Z-3-ureido)][X2]; lactam 1-C; configuration not given here), the Potency result (in experiment [1]; in the experiment on AA1029; in the experiment with ATS189; in the experiment on CP185; in the experiment with CP201; in the experiment with CP238) was “inactive” throughout. Moreover, the Potency entry in the experiment with CP252, with CP265, in the experiment on CP286, in the experiment with CP305, in the experiment with CP315 and in the experiment with CP325 was “inactive” each time. The Potency entry in the experiment with FAB9 and with JCK was “inactive” throughout. Moreover, the activity, negative = inhibition in experiment [2] (parasite line A) is 5.91%; in [2] (parasite line B), 6.39%.
